Test results as given in PubChem BioAssay AID950 (NMMLSC, 2007).
The whole screen tested about 190,000 compounds, of which about 120 (0.063%) were called active. Rule as the data show it: active = inhibition above about 40%; inconclusive = no clear call, values can overlap the other calls; inactive = below that. For the sample, actives were picked, then their nearest neighbours and some compounds at random.

These compounds were tested against Apoptosis regulator Bcl-2 (Homo sapiens) (UniProt P10415) (assay: inhibitors of Bim-Bcl-2 binding, primary screen, biochemical, multiplexed, human Bcl-2 family (AID 950;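 also: 0% = no compound wells with probe peptide and 100% = reference peptide inhibitor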)). Conditions: Bead-based flow cytometry, Bim peptide-Bcl-2 binding; at 10 µM; stronger effect = higher value.
Sequence of Apoptosis regulator Bcl-2 (Homo sapiens) (P10415 whole entry, looked up): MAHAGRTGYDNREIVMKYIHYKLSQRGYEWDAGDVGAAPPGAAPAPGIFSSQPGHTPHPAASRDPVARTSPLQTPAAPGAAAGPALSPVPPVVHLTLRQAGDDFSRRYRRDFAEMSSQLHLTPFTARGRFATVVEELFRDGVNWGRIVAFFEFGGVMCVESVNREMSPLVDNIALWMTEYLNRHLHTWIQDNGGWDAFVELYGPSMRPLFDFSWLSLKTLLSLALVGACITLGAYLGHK

inhibition, active:
CSCc1cc(N(C)C)nc(SCc2ccc(Cl)cc2Cl)n1 76%

inhibition, inactive:
CN1CCN(CC(=O)Nc2cccc([N+](=O)[O-])c2)CC1 -1%, c1ccc(Cc2cc[n+](Cc3ccccc3)cc2)cc1 0%, CC1(C)OC(=O)C(=CSc2ccc(C(C)(C)C)cc2)C(=O)O1 -3%, CCCn1c(C)cc(/C=C(\C#N)C(=O)OCC(=O)Nc2cc(OC)c(OC)c(OC)c2)c1C -6%, CCOC(=O)C(C)n1nc(-c2ccccc2)c2ccccc2c1=O (centres undefined) -1%, C=CS(=O)c1sc(Cl)c(N2CCOCC2)c1[N+](=O)[O-] (centres undefined) 14%, O=c1cnnc(Nc2ccccc2)[nH]1 -1%, CSc1ccc(/C=N/NC(=O)c2cccc(Cl)c2)cc1 -7%, CCN(CC)CCOC(=O)c1ccc(NC(=O)CNC(=O)c2ccccc2)cc1 -4%, Cc1ccnc(NC(=O)C(C)N2C(=O)c3ccccc3C2=O)c1 (centres undefined) 0%, Cc1nc2sc3c(c2c(=O)n1NC(=O)CCl)CCCC3 -3%, O=C(CCC(=O)N1CCCC1)Nc1ccc([N+](=O)[O-])cc1 -2%, Cc1ccc(OC(=O)CCC(=O)Nc2ccc(Br)cc2)cc1 0%, Clc1ccc(CSc2nnc(/C=C/c3ccccc3)o2)c(Cl)c1 -8%, O=C(COc1ccc(Cl)cc1)NCc1nnc(SCC(=O)NCC2CCCO2)o1 (centres undefined) -2%, O=C(Nc1cccc(F)c1)N1C2CCC1CC(O)(c1cccnc1)C2 (centres undefined) 0%, CC(=O)Nc1ccc(OC(=O)COc2ccc(Br)cc2)cc1 0%, Cc1cc(C)cc(C(=O)N2CCN=C2SCc2ccc([N+](=O)[O-])cc2)c1 -3%, O=C(O)Cc1ccc(NCc2ccccc2Cl)cc1 -3%, Cc1ccc(S(=O)(=O)NC2(C(F)(F)F)NC(=O)N(CCc3ccccc3)C2=O)cc1 (centres undefined) -1%, Cc1cccc(/C(N)=N/OC(=O)c2ccccc2Cl)c1 -7%, COC(=O)c1cc(C)sc1NC(=O)CC1Nc2ccccc2NC1=O (centres undefined) 0%, Cc1ccc(NC(=O)N2CCSc3ccccc32)cc1 -1%, C=CCOc1ccc(/C=N/NC(=O)C(C)Sc2ccccn2)cc1OCC (centres undefined) -6%, CC1CN(S(=O)(=O)c2ccc(C(=O)Nc3sccc3C(N)=O)cc2)CC(C)O1 (centres undefined) 1%, CCOC(=O)CCNC(=O)N1CCCC(C(=O)c2ccccc2SC)C1 (centres undefined) 2%, COCCCNCCOCCOc1ccc(Cl)cc1Br 1%, CCOC(=O)c1[nH]cnc1C(=O)Nc1ccccc1C 1%, CCOn1c(=O)c(=O)n(O)c2ccccc21 -1%, COc1ccc(NC(=S)Nc2ccc(S(N)(=O)=O)cc2)c(C)c1 -4%, CCOC(=O)COc1ccc([N+](=O)[O-])cc1 -1%, COCCn1c(C)cc(C(=O)COC(=O)/C=C/c2cccc(OC)c2)c1C -5%, COc1ccc(C(CCN(Cc2ccc(OC)c(OC)c2)C(=O)CCl)c2ccccc2)cc1 (centres undefined) -6%, COc1cc(NC(=O)c2ccccc2NS(=O)(=O)c2ccc(Cl)s2)cc(OC)c1 12%, CC1CCN(C(=S)c2cccc(O)c2)CC1 -5%, COc1ccc(C[C@H]2CN3C(=NC[C@H]3C)N2CCNC(=O)CCC2CCCCC2)cc1 0%, Cc1cccc(-c2nc3ccccc3c(=O)n2NC(=O)Cc2ccc(Cl)cc2)c1 -11%, Cc1ccc(C(=O)N2CC(=O)Nc3ccccc32)o1 -6%, CCC(NC(=O)c1ccccc1NC(=O)c1ccccc1)C(=O)NNC(=O)CSc1nc2ccccc2o1 (centres undefined) -6%, CCCCN(C(=O)COc1ccc(NC(C)=O)cc1)C1CCS(=O)(=O)C1 (centres undefined) -3%, O=C(NCc1ccc(Cl)cc1)NCc1ccc(Cl)cc1 -4%, CCO[C@@H]1OC(C(=O)NCc2nc3ccccc3[nH]2)=C[C@H](C2CCCCC2)[C@H]1CCCO -2%, CCCNS(=O)(=O)c1ccc(CCC(=O)N2CCCC2)cc1 -5%, O=C(N/N=C1\CCSC1)c1cc(Cl)ccc1O 3%, CCCCC(=O)NCc1ccc(F)cc1 0%, CCCc1cc(=O)[nH]c(SCc2cc(=O)oc3c(C)c(C)ccc23)n1 -3%, CCN(CC)c1ccc2c(Nc3ccccc3)c(C=O)c(=O)oc2c1 -4%, O=C(NCC1CCCO1)/C(=C/c1ccc(Cl)cc1)NC(=O)c1ccccc1 (centres undefined) -5%, COCCOC(=O)c1c(C)oc2cc(Br)c(OCC(N)=O)cc12 0%, COc1ccc(/C(C)=N/Nc2cc(C(F)(F)F)ccc2Cl)c(OC)c1 2%, COc1cc(OC)c(C(=O)OC(C)C(=O)Nc2cc(C(F)(F)F)ccc2Cl)cc1OC (centres undefined) -3%, CCc1ccc(NC(=O)Cn2nc(C)c([N+](=O)[O-])c2C)cc1 -2%, Cc1cc(NC(=O)CSCc2ccccc2C)no1 -1%, O=C(c1ccc(N2CCOCC2)c([N+](=O)[O-])c1)N1CCN(S(=O)(=O)c2cccs2)CC1 0%, C/C(=N\NC(=S)NC(C)C)c1ccc(C(C)(C)C)cc1 -4%, O=C(CSc1ccc(C(F)(F)F)cc1[N+](=O)[O-])NCCOc1ccccc1 -7%, CC1COc2ccccc2N1S(=O)(=O)c1ccccc1 (centres undefined) -1%, O=C(Oc1c(-c2ccco2)oc2ccccc2c1=O)c1cccnc1 -4%, Cc1cc(C)c(C2C3=C(Nc4c2c(C)nn4-c2ccccn2)c2ccccc2C3=O)c(C)c1 (centres undefined) -2%, C=CCc1ccccc1OCC(=O)N/N=C/c1ccccc1OCC -4%, CC(C)(CNC(=O)c1ccc(Cl)c(S(=O)(=O)N2CCc3ccccc3C2)c1)N1CCOCC1 0%, Cc1nnc(N/N=C/C2CC=CCC2)[nH]c1=O (centres undefined) 2%, CC(=O)c1c(C)[nH]c(C(=O)OCC(=O)NCCC(C)C)c1C -3%
